# Reference: PubChem BioAssay
# Calls of active or inactive are those of the source.
# Key:
# [1] = anti-His antibody binders, primary screen, artefact control for SMM control protein annotation, biochemical, small-molecule microarray, 635 nm fluorescence (AID 1128); conditions: anti-His Alexa647 antibody binding, higher = more signal;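 note: score merges feature fluorescence with signal-to-noise for each printed compound spot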
# [2] = system: Human papillomavirus type 1a E7 protein (residues 1-88); assay: HPV1a E7 small-molecule binders, primary screen, biochemical, small-molecule microarray, residues 1-88, 635 nm (AID 1129); conditions: small-molecule microarray binding, fluorescence 635 nm; higher = more signal
# [3] = molecular target: Focal adhesion kinase 1 (Homo sapiens) (UniProt Q05397); assay: small-molecule microarray binders of FAK, primary screen, biochemical, 635/667 nm fluorescence, BSA, DTT (AID 1130); conditions: PTK2 binding, 635 nm fluorescence, higher = more signal;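 note: composite of spot emission at 667 nm and signal to noise over triplicate slides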
# Chain of Focal adhesion kinase 1 (Homo sapiens) (Q05397 whole entry, looked up): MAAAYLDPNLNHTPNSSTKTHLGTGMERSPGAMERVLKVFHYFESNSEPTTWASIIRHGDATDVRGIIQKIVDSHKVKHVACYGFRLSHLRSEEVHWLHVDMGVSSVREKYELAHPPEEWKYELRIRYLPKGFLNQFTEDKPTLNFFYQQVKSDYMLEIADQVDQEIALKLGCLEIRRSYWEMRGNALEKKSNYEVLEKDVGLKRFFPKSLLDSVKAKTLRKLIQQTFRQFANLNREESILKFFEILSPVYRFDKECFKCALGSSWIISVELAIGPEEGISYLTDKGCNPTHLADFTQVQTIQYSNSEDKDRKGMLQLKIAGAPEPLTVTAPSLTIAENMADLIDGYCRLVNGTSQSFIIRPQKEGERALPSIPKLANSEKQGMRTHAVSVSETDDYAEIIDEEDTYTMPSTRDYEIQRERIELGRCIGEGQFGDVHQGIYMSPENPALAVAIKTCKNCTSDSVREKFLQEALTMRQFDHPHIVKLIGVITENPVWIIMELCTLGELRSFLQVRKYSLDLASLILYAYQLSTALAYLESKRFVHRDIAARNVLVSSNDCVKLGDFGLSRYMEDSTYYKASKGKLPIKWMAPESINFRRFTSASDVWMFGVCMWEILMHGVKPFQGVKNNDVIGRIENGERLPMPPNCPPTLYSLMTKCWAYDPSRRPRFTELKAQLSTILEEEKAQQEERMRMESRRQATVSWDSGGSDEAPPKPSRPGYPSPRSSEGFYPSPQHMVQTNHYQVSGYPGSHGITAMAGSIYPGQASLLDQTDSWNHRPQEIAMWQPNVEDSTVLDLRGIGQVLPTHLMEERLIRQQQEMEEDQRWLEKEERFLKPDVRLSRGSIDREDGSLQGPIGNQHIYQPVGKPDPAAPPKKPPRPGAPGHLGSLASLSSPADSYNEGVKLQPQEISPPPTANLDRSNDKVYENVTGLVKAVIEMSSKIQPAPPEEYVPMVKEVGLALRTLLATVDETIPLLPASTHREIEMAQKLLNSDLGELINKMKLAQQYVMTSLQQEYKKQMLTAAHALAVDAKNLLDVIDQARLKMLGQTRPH
# [4] = system: Fibrinogen (Alexa647-labelled); assay: fibrinogen binders on compound microarrays, profiling panel, artefact control for SMM control-protein annotation, biochemical, small-molecule microarray, 635/667 nm fluorescence (AID 1131); conditions: fibrinogen-A647 binding fluorescence, higher = more signal;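 note: z-score merges 667 nm fluorescence with per-spot signal-to-noise over triplicate slides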
# [5] = molecular target: Follistatin (Homo sapiens) (UniProt P19883); assay: follistatin binders on small-molecule microarrays, primary screen, biochemical, small-molecule microarray, 635/667 nm fluorescence (AID 1132); conditions: FST binding, 635 nm fluorescence, higher = more signal
# Chain of Follistatin (Homo sapiens) (P19883 whole entry, looked up): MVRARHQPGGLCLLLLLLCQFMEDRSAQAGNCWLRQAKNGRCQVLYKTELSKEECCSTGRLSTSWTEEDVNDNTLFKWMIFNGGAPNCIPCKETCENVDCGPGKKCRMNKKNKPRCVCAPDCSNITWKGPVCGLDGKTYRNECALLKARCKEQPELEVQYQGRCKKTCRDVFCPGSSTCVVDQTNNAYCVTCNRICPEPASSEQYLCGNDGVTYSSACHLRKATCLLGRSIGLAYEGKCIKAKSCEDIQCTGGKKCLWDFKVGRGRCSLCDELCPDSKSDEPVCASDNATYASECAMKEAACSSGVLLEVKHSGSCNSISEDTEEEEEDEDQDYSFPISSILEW
# [6] = molecular target: Fibroblast growth factor 2 (Homo sapiens) (UniProt P09038); assay: FGF2 binders on small-molecule microarrays, primary screen, biochemical, small-molecule microarray, 635/667 nm fluorescence (AID 1133); conditions: small-molecule microarray binding, FGF2, fluorescence 635/667; higher = more signal
# Chain of Fibroblast growth factor 2 (Homo sapiens) (P09038 whole entry, looked up): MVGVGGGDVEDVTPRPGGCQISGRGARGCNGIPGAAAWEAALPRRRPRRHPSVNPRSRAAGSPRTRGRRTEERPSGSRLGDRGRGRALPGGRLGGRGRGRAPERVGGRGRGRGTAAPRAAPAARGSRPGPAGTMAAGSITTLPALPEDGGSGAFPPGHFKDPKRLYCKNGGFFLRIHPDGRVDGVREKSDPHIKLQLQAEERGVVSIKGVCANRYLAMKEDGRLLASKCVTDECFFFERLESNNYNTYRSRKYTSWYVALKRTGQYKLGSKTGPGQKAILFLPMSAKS
# [7] = mitochondrial membrane potential change in A549 cells, profiling panel, cell-based, JC-1 fluorescence, basal, 24 h, 100 nL (AID 1138); conditions: higher = more signal;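 note: A549 lung adenocarcinoma cells under basal conditions with no added stimulus; test concentration not given here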
# Lefty1 = Lefty1 binders on small-molecule microarrays, primary screen, biochemical, small-molecule microarray, 635/667 nm fluorescence (AID 1139); conditions: small-molecule microarray binding, fluorescence 635/667; higher = more signal
# [8] = system: wheat germ agglutinin (Triticum aestivum), Alexa647-labelled; assay: wheat germ agglutinin binders on compound microarrays, profiling panel, artefact control for SMM control-protein annotation, biochemical, small-molecule microarray, 635/667 nm fluorescence (AID 1140); conditions: WGA-A647 binding, 635 nm fluorescence, higher = more signal;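 note: score merges 667 nm feature emission with signal to noise over triplicate slides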
# [9] = molecular target: Luciferin 4-monooxygenase (Photinus pyralis) (UniProt P08659); assay: firefly luciferase enzyme inhibitors, primary screen, biochemical, luminescence, purified enzyme, 2006 set (AID 1141); conditions: SteadyGlo luminescence, 30 min, higher = more signal, called active from +8 up or from −8 down;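 note: cell-free assay with purified firefly luciferase at 100 ng per well in PBS; test concentration not given here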
# Chain of Luciferin 4-monooxygenase (Photinus pyralis) (P08659 whole entry, looked up): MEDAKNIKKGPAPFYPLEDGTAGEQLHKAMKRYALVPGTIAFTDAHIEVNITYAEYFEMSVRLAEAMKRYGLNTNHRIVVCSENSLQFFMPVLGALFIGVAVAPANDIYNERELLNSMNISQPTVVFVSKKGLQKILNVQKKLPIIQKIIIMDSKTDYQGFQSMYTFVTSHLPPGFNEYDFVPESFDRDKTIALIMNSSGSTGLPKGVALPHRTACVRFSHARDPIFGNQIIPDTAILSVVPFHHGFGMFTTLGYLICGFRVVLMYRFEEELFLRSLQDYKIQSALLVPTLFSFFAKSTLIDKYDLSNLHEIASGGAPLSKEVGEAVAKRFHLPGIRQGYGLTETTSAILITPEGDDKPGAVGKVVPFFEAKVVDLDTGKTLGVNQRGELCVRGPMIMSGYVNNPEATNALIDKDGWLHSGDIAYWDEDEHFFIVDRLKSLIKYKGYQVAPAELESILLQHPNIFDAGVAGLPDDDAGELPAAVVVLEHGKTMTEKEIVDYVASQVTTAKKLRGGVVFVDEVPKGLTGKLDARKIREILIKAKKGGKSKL
SMILES,composite z-score [1],composite z-score [2],composite z-score [3],composite z-score [4],composite z-score [5],composite z-score [6],z-score [7],composite z-score (Lefty1),composite z-score [8],z-score [9]
O=C1c2ccccc2[C@](Cc2ccccc2I)(C(=O)NC2CC2)[C@H](c2ccc(CO)cc2)N1Cc1ccccc1C(F)(F)F,0.0698,0.749,-0.226,0.938,1.15,0.0532,-0.254,1.26,1.15,0.0135 (inactive)
O=C(NCCN1CCOCC1)[C@@H]1c2ccccc2C(=O)N(Cc2ccccc2)[C@H]1c1ccc(CO)cc1,-0.87,-0.611,-0.668,0.143,0.321,-0.447,0.829,-0.665,-0.3,1.36 (inactive)
CN1C(=O)C2C(C1=O)C1C=C(CCCO)C2C(C2CC2)N1Cc1cc2c(cc1Br)OCO2 (stereo not given),2.92,0.788,0.481,0.919,0.4,0.0867,-0.401,0.317,0.555,-0.0255 (inactive)
C[C@]1(C(=O)NCC(F)(F)F)c2ccccc2C(=O)N(Cc2ccccc2)[C@H]1c1ccc(CO)cc1,1.09,-0.634,-0.712,-1.32,-0.684,-1.02,-0.0626,-1.25,-0.68,0.857 (inactive)
CCOC(=O)C[C@H]1[C@H](OC(=O)c2ccc(-c3ccccc3)cc2)[C@@H](NC(=O)CC(C)C)c2cc(OCCCO)ccc2N1C(=O)c1ccccc1,0.281,0.453,0.513,0.252,0.249,0.376,1.23,0.369,0.0794,-0.228 (inactive)
C=CCNC(=O)[C@@H]1[C@H]2C(=O)O[C@H](c3ccccc3)[C@H](c3ccccc3)N2[C@H](c2ccc(O)cc2)[C@@]12C(=O)Nc1ccc(C#CCC(C(=O)OC)C(=O)OC)cc12,-0.414,1.2,0.267,0.0847,1.24,0.464,-1.22,0.147,0.0307,-0.108 (inactive)
C=CCC(OC(C)=O)[C@@H]1[C@@H](N(Cc2ccc(-c3cccc(C(F)(F)F)c3)o2)C(=O)c2ccc(C)cc2)c2cc(OCCCO)ccc2N1C(=O)Cc1ccc(OC)cc1 (stereo not given in full),-0.139,-0.269,-0.542,-0.366,1.02,-0.289,1.36,0.189,0.0232,0.147 (inactive)
CCCNC(=O)[C@@]1(Sc2ccc(C)cc2)CC(=O)N(C2CCCCC2)[C@@H]1c1ccc(CO)cc1I,1.53,1.2,0.996,0.146,-0.182,0.128,1.04,-0.351,0.73,-0.0779 (inactive)
COc1ccc(CCNC(=O)[C@@]2(Cc3ccccc3I)c3ccccc3C(=O)N(Cc3ccccc3Cl)[C@H]2c2ccc(CO)cc2)cc1,0.0199,0.899,0.196,0.0632,0.0376,0.0031,0.311,-0.321,0.0638,-0.0513 (inactive)
CC(C)C[C@@H]1NC(=O)[C@H]2C[C@@H](C(=O)NCCCCCN)[C@@H](c3cccc(OCCO)c3)N2C1=O,1.22,0.334,-0.0639,0.133,-0.214,0.181,0.34,-0.813,0.817,-1.07 (inactive)
CC(C)(C)OC(=O)CC[C@]12N=C(c3ccc(OCCCO)cc3)O[C@H]1c1ccccc1N(Cc1ccccc1)C2=O,1.6,1.13,0.56,0.758,1.35,1.4,3.04,0.457,0.477,-2.2 (inactive)
O=C1O[C@H](c2ccccc2)[C@H](c2ccccc2)N2[C@H]1[C@@H](C(=O)N1CCCCCCC1)[C@]1(C(=O)Nc3ccc(C#CC4(O)CCCCCC4)cc31)[C@H]2c1ccc(O)cc1,0.821,1.22,1.75,0.545,1.4,1.37,0.706,1.27,0.757,-0.0026 (inactive)
C=C(C(=O)CC[C@@H](OC(=O)c1ccccc1-c1ccccc1C(=O)O)c1ccccc1OCCO)C(C)C,-0.186,1.23,0.183,0.532,1.46,1.77,-0.0391,1.58,0.109,-0.679 (inactive)
CC(C)C[C@@H]1NC(=O)[C@@]23C(=O)N[C@@H](Cc4ccccc4)C2[C@H](C)[C@@]2(C)O[C@H]2C3/C=C/C/C=C\CNC(=O)[C@@H](C)NC1=O (stereo not given in full),-0.471,-0.522,-0.647,-0.67,0.418,0.901,0.0204,0.709,0.808,0.757 (inactive)
O=C1O[C@H](c2ccccc2)[C@H](c2ccccc2)N2[C@H]1[C@@H](C(=O)O)[C@]1(C(=O)Nc3ccc(C#CC4(O)CCCCCC4)cc31)[C@H]2c1ccc(O)cc1,0.401,0.391,0.016,-0.132,-0.0848,-0.201,-0.697,0.0963,0.211,-0.828 (inactive)
CCOC(=O)C[C@H]1[C@H](OC(=O)c2ccccc2-c2ccccc2)[C@@H](NC(=O)c2ccc3ccccc3n2)c2cc(OCCCO)ccc2N1C(=O)c1ccccc1,-0.0974,0.378,0.185,0.322,0.782,0.16,0.628,0.634,0.857,0.272 (inactive)
[N-]=[N+]=NCc1ccccc1[C@@H]1OC(c2ccc(OCCCO)cc2)=N[C@]1(Cc1ccccc1N=[N+]=[N-])C(=O)NCCN1CCOCC1,1.37,1.25,0.535,0.983,1.39,0.893,2.23,0.54,0.445,-2.82 (inactive)
Cc1c(NC(=O)/C(C#N)=C/c2ccccc2Cl)c(=O)n(-c2ccccc2)n1C,0.228,0.654,-0.0387,0.425,0.255,-0.0318,0.886,-0.0835,0.195,-0.805 (inactive)
NC(=O)NCC#Cc1ccc2c(c1)[C@]1(C(=O)N2)[C@H](C(=O)N2CCN(c3ncccn3)CC2)[C@H]2C(=O)O[C@H](c3ccccc3)[C@H](c3ccccc3)N2[C@@H]1c1ccc(OCCO)cc1,0.0543,0.805,0.0827,0.717,1.33,0.517,-1.18,0.406,0.276,-0.437 (inactive)
O=C1N[C@@H](Cc2ccccc2)C(=O)N2[C@@H]1C[C@@H](C(=O)O)[C@H]2c1ccc(O)cc1,2.01,-0.219,-0.11,0.68,1.35,1.26,0.0945,1.58,0.828,-1.43 (inactive)
O=C1NC(=O)C2C1C=CC(C(O)c1ccccn1)N2Nc1ccc(Cl)cc1Cl (stereo not given),0.713,0.676,0.473,0.717,0.101,0.0367,1.07,0.181,1.11,0.237 (inactive)
CN1C(=O)[C@@H]2[C@@H](CC(COc3ccccc3)=C([C@H](O)CCc3ccccc3)[C@@H]2CO)C1=O,-0.203,-0.438,-0.147,-0.163,0.009,0.364,2.02,-0.0412,0.488,-1.4 (inactive)
CC(=O)NCCCC[C@@H]1NC(=O)[C@@H]2C[C@H](C(=O)NCCCCCCN)[C@H](c3cccc(OCCO)c3)N2C1=O,1.86,0.286,0.367,1.01,0.382,-0.0704,0.266,-0.555,1.11,-0.352 (inactive)
COC(=O)[C@@]1(Cc2ccccc2CN=[N+]=[N-])N=C(c2ccc(OCCCO)cc2)O[C@H]1c1ccccc1,2.5,0.942,0.32,0.191,1.21,0.255,-0.734,0.143,0.255,-2.03 (inactive)
C=CC1c2cc(O)c(OC)cc2CCN1Cc1ccc([N+](=O)[O-])o1 (stereo not given),3,-0.354,-0.426,0.66,0.138,-0.0471,1.3,-0.807,1.39,-1.6 (inactive)
COCCOC(=O)N1C(=O)[C@@]2(c3cc(C#CCCO)ccc31)[C@H](C(=O)N1CCCCCCC1)[C@H]1C(=O)O[C@H](c3ccccc3)[C@H](c3ccccc3)N1[C@@H]2c1ccccc1OCCO,0.573,1.19,0.686,0.885,1.45,0.819,-0.971,1.41,1.25,-1.29 (inactive)
C=CC[C@H](OC(=O)Nc1ccc(SC)cc1)c1ccc(OCCO)cc1,0.299,-0.444,-0.452,-1.96,0.734,0.144,0.08,0.34,0.61,-1.93 (inactive)
